# Paper PMC7862700, “An all-to-all approach to the identification of sequence-specific readers for epigenetic DNA modifications on cytosine”
# Tests used:
# Assay in all cases: DAPPL (digital affinity profiling via proximity ligation, sequencing); 10 mM Tris-HCl pH 7.5, 50 mM NaCl, 1 mM DTT, 4% glycerol, room temperature, 30 min; GST-TFs on glutathione beads, 16-mer random dsDNA library, 0.1% formaldehyde crosslink after washing; high values mean tight binding
# Conditions in all cases: protein: recombinant; tags: N-terminal GST; dsDNA, one strand shown
# [1] = target: T1, FLI1 (Homo sapiens, UniProt Q01543 1-452)
# T1 sequence: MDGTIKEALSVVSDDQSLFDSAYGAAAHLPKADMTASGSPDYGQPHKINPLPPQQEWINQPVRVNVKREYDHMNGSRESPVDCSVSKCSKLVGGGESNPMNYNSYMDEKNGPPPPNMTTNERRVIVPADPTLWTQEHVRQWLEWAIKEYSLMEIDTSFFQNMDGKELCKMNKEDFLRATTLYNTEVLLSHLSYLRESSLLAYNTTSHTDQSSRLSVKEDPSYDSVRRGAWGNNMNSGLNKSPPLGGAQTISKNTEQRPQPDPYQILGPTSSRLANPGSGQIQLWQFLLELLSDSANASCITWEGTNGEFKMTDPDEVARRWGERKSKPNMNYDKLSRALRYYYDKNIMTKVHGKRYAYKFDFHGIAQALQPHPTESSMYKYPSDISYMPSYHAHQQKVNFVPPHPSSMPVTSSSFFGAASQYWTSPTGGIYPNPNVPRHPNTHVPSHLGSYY
# Procedure, shortened: (§1)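 In yeast, human transcription factors were expressed with a GST fusion, then pulled down on glutathione beads and given DNA barcodes. Pooled with a tag-only sample, they were exposed to 200 nmole of a 16-mer random double-stranded DNA library (Tris/NaCl/DTT/glycerol buffer, room temperature, 30 min), washed, crosslinked with 0.1% formaldehyde, proximity-ligated using BsaI/T4 ligase for 1 h at 37 °C, PCR-amplified and read on an Illumina NextSeq500. Each hexamer's frequency of reads for a factor, divided by the matching frequency for the tag-only sample, gives the binding signal.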
# [2] = target: T2, ELK1 (Homo sapiens, UniProt P19419 1-428)
# T2 sequence: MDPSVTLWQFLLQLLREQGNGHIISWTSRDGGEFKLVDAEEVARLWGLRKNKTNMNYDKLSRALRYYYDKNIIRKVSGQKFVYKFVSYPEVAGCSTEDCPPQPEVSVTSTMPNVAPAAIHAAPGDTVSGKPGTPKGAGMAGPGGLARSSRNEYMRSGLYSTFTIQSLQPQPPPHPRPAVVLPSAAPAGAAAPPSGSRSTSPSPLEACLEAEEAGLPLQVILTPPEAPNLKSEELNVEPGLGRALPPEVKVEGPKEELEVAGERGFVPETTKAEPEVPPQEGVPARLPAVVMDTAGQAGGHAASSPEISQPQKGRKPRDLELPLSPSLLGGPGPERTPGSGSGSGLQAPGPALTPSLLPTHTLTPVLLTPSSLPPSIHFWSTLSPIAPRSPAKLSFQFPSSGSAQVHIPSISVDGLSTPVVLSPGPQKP
# Procedure, shortened: as §1
# [3] = target: T3, GABPA (Homo sapiens, UniProt Q06546 1-454)
# T3 sequence: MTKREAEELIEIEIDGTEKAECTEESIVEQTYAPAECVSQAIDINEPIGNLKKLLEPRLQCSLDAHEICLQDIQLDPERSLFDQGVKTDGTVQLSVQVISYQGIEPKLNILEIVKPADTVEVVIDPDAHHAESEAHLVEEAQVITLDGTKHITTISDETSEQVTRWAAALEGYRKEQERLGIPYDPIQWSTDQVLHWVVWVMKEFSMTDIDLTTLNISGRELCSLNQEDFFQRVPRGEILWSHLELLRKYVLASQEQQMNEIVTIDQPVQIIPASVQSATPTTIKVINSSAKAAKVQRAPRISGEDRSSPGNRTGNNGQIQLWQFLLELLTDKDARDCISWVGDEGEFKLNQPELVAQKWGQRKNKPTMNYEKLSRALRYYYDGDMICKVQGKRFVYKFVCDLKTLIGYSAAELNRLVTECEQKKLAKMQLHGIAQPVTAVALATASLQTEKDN
# Procedure, shortened: as §1
# [4] = target: T4, ERG (Homo sapiens, UniProt P11308 1-479)
# T4 sequence: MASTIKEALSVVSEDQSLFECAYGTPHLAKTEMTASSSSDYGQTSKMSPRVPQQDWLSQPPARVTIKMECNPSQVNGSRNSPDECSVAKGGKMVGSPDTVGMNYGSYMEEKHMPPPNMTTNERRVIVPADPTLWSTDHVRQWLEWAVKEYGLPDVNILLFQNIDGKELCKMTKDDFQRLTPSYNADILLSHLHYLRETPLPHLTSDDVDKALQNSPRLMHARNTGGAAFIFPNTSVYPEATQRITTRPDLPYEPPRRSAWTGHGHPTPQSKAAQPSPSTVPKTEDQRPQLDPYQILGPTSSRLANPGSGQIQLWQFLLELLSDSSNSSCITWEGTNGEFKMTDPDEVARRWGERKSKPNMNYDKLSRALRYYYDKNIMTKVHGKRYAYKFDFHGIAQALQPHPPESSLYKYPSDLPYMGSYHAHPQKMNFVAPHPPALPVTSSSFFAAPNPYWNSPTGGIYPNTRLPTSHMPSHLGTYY
# Procedure, shortened: as §1
# [5] = target: ELF1 (Homo sapiens, UniProt P32519 1-619)
# Procedure, shortened: as §1
# [6] = target: T5, EHF (Homo sapiens, UniProt Q9NZC4 1-300)
# T5 sequence: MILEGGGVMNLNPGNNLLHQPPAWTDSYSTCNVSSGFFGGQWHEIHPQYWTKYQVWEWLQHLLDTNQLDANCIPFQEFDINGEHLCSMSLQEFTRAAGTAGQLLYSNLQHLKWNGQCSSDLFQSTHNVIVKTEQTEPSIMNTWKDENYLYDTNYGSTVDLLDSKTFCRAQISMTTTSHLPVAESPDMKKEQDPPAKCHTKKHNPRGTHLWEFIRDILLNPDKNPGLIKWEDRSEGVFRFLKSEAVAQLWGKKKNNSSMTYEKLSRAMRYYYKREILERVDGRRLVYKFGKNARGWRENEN
# Procedure, shortened: as §1
# [7] = target: SPIB (Homo sapiens, UniProt Q01892 1-262)
# Procedure, shortened: as §1
# [8] = target: T6, ELK3 (Homo sapiens, UniProt P41970 1-407)
# T6 sequence: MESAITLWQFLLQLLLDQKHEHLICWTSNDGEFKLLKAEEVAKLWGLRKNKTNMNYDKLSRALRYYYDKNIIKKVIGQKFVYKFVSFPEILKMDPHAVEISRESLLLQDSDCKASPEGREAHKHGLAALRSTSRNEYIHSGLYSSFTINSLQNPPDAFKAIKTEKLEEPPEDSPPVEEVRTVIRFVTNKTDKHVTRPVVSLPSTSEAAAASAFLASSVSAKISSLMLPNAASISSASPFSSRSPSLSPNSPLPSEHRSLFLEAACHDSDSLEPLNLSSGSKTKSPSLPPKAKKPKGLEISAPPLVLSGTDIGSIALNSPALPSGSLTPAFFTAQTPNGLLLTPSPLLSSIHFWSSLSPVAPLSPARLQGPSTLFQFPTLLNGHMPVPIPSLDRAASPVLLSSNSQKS
# Procedure, shortened: as §1
# [9] = target: T7, ELK4 (Homo sapiens, UniProt P28324-2 1-405)
# T7 sequence: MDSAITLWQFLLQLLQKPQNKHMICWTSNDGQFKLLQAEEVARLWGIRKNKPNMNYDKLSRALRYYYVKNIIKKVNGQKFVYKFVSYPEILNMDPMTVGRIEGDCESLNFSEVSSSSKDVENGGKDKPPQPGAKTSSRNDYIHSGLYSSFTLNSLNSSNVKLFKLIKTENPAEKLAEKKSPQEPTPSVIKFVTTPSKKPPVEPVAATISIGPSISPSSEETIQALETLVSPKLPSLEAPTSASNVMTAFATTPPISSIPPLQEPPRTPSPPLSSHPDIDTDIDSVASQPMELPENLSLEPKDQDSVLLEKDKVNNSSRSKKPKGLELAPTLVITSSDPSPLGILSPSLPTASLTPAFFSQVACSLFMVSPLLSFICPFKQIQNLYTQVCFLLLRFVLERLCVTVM
# Procedure, shortened: as §1
# [10] = target: T8, ETV2 (Homo sapiens, UniProt O00321 1-342)
# T8 sequence: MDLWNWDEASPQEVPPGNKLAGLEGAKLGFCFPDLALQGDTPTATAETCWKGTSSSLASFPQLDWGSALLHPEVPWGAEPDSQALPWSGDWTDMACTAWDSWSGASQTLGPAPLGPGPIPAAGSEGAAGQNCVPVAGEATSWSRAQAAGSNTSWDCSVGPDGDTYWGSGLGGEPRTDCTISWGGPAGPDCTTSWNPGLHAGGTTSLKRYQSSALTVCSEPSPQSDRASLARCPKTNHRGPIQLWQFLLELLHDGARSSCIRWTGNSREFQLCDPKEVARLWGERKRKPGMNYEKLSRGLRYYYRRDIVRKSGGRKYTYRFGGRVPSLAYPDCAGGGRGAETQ
# Procedure, shortened: as §1
# [11] = target: T9, ETV3L (Homo sapiens, UniProt Q6ZN32 1-361)
# T9 sequence: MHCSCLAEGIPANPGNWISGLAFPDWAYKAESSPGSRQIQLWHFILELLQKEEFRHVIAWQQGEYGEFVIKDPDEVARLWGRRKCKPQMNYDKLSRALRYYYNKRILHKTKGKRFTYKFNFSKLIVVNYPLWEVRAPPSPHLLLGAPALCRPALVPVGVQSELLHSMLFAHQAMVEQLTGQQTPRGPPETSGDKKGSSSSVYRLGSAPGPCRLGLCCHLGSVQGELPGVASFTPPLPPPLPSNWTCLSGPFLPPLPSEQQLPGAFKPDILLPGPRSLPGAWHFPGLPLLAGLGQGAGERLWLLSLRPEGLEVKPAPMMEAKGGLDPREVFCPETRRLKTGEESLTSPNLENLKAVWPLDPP
# Procedure, shortened: as §1
# [12] = target: T10, ETS2 (Homo sapiens, UniProt P15036 1-469)
# T10 sequence: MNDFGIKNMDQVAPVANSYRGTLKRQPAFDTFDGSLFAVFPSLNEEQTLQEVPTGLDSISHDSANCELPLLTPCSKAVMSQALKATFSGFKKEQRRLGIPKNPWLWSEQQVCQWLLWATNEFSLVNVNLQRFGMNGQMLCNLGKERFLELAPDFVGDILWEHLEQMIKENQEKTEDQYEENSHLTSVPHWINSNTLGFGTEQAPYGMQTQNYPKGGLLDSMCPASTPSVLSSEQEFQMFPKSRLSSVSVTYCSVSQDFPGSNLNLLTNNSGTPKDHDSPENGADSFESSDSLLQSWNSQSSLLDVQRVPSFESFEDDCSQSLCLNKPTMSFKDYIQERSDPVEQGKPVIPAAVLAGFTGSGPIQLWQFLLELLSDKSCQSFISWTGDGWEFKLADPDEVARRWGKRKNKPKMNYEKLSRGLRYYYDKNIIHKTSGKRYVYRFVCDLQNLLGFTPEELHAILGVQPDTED
# Procedure, shortened: as §1
# [13] = target: T11, ETV7 (Homo sapiens, UniProt Q9Y603 1-341)
# T11 sequence: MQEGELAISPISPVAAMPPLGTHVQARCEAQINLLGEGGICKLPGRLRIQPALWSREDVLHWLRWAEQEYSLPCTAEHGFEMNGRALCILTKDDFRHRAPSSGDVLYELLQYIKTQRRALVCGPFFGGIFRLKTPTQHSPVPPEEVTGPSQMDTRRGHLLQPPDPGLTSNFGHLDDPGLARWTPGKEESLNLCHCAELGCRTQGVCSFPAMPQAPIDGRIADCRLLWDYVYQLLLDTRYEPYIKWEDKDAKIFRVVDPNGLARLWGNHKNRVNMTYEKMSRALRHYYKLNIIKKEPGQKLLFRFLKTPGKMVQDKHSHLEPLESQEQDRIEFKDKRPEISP
# Procedure, shortened: as §1
# [14] = target: T12, ETV3 (Homo sapiens, UniProt P41162-2 1-143)
# T12 sequence: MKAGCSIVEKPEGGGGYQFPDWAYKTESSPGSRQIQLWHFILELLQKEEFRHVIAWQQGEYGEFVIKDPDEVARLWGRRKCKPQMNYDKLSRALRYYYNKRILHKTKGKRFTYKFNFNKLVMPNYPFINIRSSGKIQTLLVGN
# Procedure, shortened: as §1
# [15] = target: T13, ELF5 (Homo sapiens, UniProt Q9UKW6-2 1-255)
# T13 sequence: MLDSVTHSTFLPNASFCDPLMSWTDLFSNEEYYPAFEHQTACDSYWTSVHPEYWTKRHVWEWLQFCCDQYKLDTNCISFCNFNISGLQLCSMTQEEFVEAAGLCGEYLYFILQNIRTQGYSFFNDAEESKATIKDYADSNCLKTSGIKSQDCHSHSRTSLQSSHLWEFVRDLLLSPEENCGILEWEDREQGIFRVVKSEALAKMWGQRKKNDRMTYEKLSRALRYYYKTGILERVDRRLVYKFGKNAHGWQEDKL
# Procedure, shortened: as §1
# Chain of ELF1 (P32519 whole entry): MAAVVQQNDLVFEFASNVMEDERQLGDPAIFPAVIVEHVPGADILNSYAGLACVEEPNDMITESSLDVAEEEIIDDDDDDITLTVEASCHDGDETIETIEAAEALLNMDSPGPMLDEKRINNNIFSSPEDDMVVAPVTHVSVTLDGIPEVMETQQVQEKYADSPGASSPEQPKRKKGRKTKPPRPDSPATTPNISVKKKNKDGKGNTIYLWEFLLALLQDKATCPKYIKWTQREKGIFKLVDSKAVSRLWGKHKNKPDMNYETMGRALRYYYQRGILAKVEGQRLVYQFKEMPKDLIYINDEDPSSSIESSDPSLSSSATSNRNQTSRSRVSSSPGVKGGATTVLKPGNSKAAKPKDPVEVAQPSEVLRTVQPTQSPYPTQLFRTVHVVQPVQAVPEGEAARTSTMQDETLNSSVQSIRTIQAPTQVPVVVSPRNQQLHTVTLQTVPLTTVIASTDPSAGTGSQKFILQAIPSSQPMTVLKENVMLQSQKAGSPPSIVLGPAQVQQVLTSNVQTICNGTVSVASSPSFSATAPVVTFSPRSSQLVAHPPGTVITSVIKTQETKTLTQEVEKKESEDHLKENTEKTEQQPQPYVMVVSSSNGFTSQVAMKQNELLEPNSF
# Chain of SPIB (Q01892 whole entry): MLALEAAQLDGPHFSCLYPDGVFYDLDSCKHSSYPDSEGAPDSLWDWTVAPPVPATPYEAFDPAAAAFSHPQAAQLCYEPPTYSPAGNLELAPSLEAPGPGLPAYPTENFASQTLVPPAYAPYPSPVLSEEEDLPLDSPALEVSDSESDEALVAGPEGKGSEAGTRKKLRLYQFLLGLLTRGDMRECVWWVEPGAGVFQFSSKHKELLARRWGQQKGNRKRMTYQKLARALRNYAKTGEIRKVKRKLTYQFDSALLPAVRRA
Sequence,binding signal [1],binding signal [2],binding signal [3],binding signal [4],binding signal [5],binding signal [6],binding signal [7],binding signal [8],binding signal [9],binding signal [10],binding signal [11],binding signal [12],binding signal [13],binding signal [14],binding signal [15]
CAGCGC,"1.09 fold enrichment (6-mer frequency, TF over GST control)","1.03 fold enrichment (6-mer frequency, TF over GST control)","1.01 fold enrichment (6-mer frequency, TF over GST control)","1.03 fold enrichment (6-mer frequency, TF over GST control)","1.08 fold enrichment (6-mer frequency, TF over GST control)","1.01 fold enrichment (6-mer frequency, TF over GST control)","1.07 fold enrichment (6-mer frequency, TF over GST control)","1.06 fold enrichment (6-mer frequency, TF over GST control)","1.06 fold enrichment (6-mer frequency, TF over GST control)","1.07 fold enrichment (6-mer frequency, TF over GST control)","1.09 fold enrichment (6-mer frequency, TF over GST control)","1.1 fold enrichment (6-mer frequency, TF over GST control)","1.02 fold enrichment (6-mer frequency, TF over GST control)","1 fold enrichment (6-mer frequency, TF over GST control)",–
GACGTT,"1.05 fold enrichment (6-mer frequency, TF over GST control)",–,–,–,–,–,–,–,–,–,–,–,–,–,"1.01 fold enrichment (6-mer frequency, TF over GST control)"
